# Data reported in PubChem BioAssay AID588342 (National Center for Advancing Translational Sciences (NCATS), 2011).
# The whole screen tested about 360,000 compounds, of which about 25,000 (6.9%) were called active. Entries that show only a call come without a potency. Another 9% or so got no clear call; they are omitted. The sample holds actives, similar compounds and a random draw of the others, so the mix is not that of the screen. Calls follow the shape of the dose curve; as a rule, active = well fitted inhibition curve with a large enough effect; inconclusive = small, poorly fitted or top-dose-only effect; inactive = flat fitted curve, though single readings scatter.
# Biological target: Luciferin 4-monooxygenase (Photinus pyralis) (UniProt P08659)
# Test: qHTS profiling assay for firefly luciferase inhibitor/activator using purifed enzyme and Km concentrations of substrates (counterscreen for miR-21 project); also: nearly all actives have a fitted effect of over 55% in size
# Conditions: purified FLuc, luminescence inhibition; series mostly up to 57.5 µM
# Procedure, shortened: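 Purified P. pyralis luciferase, 10 nM final, with Km-level 10 uM D-luciferin and 10 uM ATP in 50 mM Tris acetate pH 7.5, 10 mM Mg acetate, 0.01% Tween-20, 0.05% BSA; 6-point qHTS titration about 60 µM downward; luminescence read.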
# Potency is read from the fitted curve at half-maximal effect.
# Sequence of Luciferin 4-monooxygenase (Photinus pyralis) (P08659 whole entry, looked up): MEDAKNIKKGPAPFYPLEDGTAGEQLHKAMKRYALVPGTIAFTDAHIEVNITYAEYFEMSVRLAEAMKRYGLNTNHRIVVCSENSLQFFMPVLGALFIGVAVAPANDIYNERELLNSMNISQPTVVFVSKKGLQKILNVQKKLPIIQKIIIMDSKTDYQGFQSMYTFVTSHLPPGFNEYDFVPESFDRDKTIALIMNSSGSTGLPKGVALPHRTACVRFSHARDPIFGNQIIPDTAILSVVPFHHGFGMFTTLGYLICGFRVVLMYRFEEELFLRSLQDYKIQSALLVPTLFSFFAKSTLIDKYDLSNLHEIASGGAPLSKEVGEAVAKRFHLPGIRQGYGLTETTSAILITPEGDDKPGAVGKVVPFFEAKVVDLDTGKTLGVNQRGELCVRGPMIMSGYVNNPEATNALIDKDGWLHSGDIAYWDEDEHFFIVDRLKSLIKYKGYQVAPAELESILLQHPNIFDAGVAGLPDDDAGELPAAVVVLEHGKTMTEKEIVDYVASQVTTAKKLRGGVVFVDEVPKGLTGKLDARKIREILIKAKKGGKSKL
row,SMILES,Potency
1,Cc1ccsc1/C=N/Nc1ccc(Cl)nn1,inactive
2,CC1CCCCN1S(=O)(=O)c1ccc(F)c(C(=O)Nc2ccccc2C(F)(F)F)c1 (stereo not drawn),inactive
3,CCOC(=O)C1CCN(c2nc3c(S(=O)(=O)c4ccc(CC)cc4)nnn3c3ccc(Cl)cc23)CC1,inactive
4,COc1ccc(C(=O)OC(C)C(=O)NC2CCCC2)cc1S(=O)(=O)N1CCOCC1 (stereo not drawn),inactive
5,Cc1ccc(Cl)cc1N1CCN(C(=O)c2cccn3c(=O)c4cc(Cl)ccc4nc23)CC1,inactive
6,Cc1c(-c2nsc(NC(=O)c3cccc(Cl)c3)n2)nnn1-c1ccccc1C(F)(F)F,12 µM (active)
7,COc1cc(C(=O)OCC(=O)NC23CC4CC(CC(C4)C2)C3)cc(OC)c1OC,inactive
8,CCNC(=O)CCc1nc(-c2ccc(C(C)(C)C)cc2)no1,4.78 µM (active)
9,O=C(Cc1c(F)cccc1Cl)N1CCN(C(=O)c2ccco2)CC1,inactive
10,CCOC(=O)CSc1nnc(CNc2nc(-c3ccccc3)cs2)n1C,inactive
11,COc1ccc(C)cc1N(C)C(=O)c1coc(=O)c2ccccc12,inactive
12,COc1ccc(N2CCN(C(=O)C3CCCN(C(=O)c4cc5sccc5n4C)C3)CC2)cc1 (stereo not drawn),inactive
13,CCOc1ccc(S(=O)(=O)Nc2ccc(S(=O)(=O)Nc3cc(OC)ccc3OC)cc2)cc1,inactive
14,Cc1ccc(NC(=O)CC2S/C(=N/N=C3\CCCc4ccccc43)NC2=O)cc1 (stereo not drawn),inactive
15,Cc1ccc(NC(=O)c2cc3ccccc3o2)cc1,3.38 µM (active)
16,COc1ccc(C(=O)Nc2ccc(-n3nncc3-c3ccccc3)cc2)cc1OC,inactive
17,Oc1ccccc1N1CCN(c2ncnc3sc(-c4ccccc4)cc23)CC1,inactive
18,COc1ccc(/C=C(\C#N)C(=O)OCC(=O)N(C)C2CCS(=O)(=O)C2)cc1 (stereo not drawn),inactive
19,O=C(COC(=O)Cc1c[nH]c2ccccc12)NCCc1ccccc1,inactive
20,Cc1ccc(NC(=O)CSCC(=O)NC2CCCCC2)cc1,inactive
21,CCOc1ccccc1C(=O)Nc1ccc(S(=O)(=O)N2CCCCC2c2cccnc2)cc1 (stereo not drawn),inactive
22,Nc1c(NCCc2ccccc2)c2ccccc2oc1=O,inactive
23,Cn1cc(CCC(=O)NCc2ccc3c(c2)OCO3)c2ccccc21,inactive

row,SMILES,Potency
1,CCC(CC)c1nnc(NS(=O)(=O)Cc2ccccc2)s1,inactive
2,Cc1cc(C)nc(SCc2nnc(SCC(=O)Nc3ncc(C)s3)n2Cc2ccco2)n1,inactive
3,COc1cc(NC(=O)c2ccc3c(c2)OCO3)ccc1NC(=O)c1cccs1,10.7 µM (active)
4,Clc1ccc(-c2nnc(SCc3nc4ccccc4s3)o2)cc1,19 µM (active)
5,CCc1c(C)nc2cc(C)[nH]n2c1=O,inactive
6,c1ccc(-n2ncc3c(N4CCCC4)ncnc32)cc1,4.26 µM (active)
7,O=c1[nH]c2cc(Br)ccc2n2cccc12,inactive
8,CCC(Sc1nc2n[nH]c(C)c2c(=N)n1-c1ccccc1Cl)C(=O)N(CC)CC (stereo not drawn),inactive
9,Cc1oc2ncn(CC(C)C)c(=O)c2c1C(=O)N1CCN(c2ccccc2F)CC1,inactive
10,CCOc1ccc(N/C=C/C(=O)c2cc(OC)c(OC)c(OC)c2)cc1,13.5 µM (active)
11,Cc1cccc(NC(=O)CSc2nc3[nH]ncc3c(=O)[nH]2)c1,inactive
12,O=c1c(-c2ccccc2)coc2cc(O)ccc12,15.1 µM (active)
13,CCOc1ccc(CC(=O)NCCc2csc3nc(-c4ccccc4F)nn23)cc1,inactive
14,CCc1ccccc1NC(=O)CSc1nc(C)c(C(=O)Nc2ccccc2)c(-c2ccc(Cl)cc2)c1C#N,inactive
15,CCN1/C(=C/C(=S)Nc2ccccc2)Sc2ccccc21,10.7 µM (active)
16,Cc1ccc(S(=O)(=O)Nc2nc(N)n(-c3ccccc3)n2)cc1,inactive
17,Cc1cccc(NC(=O)c2ccc([N+](=O)[O-])o2)c1,inactive
18,COc1ccc(Nc2ncnc3sc(-c4ccccc4)cc23)c(OC)c1,19 µM (active)
19,CCC(=O)N1c2ccccc2CC1C(=O)N1CCN(c2ccccc2F)CC1 (stereo not drawn),inactive
20,CC(=O)c1sc(N2C(=O)c3oc4ccccc4c(=O)c3C2c2ccc(C)cc2)nc1C (stereo not drawn),inactive
21,O=C(N/N=C/c1cccnc1)c1ccc(NC(=O)c2ccc(F)cc2)cc1,inactive
22,CC(=O)c1ccc(N2CCN(c3nc4c(S(=O)(=O)c5ccccc5)nnn4c4ccc(Cl)cc34)CC2)cc1,inactive
23,O=C(CCSCc1cccc(F)c1)NCc1ccccc1,inactive

row,SMILES,Potency
1,O=C(c1ccco1)n1nc(-c2ccc(Cl)cc2)nc1NCc1ccccc1,inactive
2,COc1ccc(/C=C2/SC(=O)N(CCCCCC(=O)Nc3ccccc3C(=O)O)C2=S)cc1,16.9 µM (active)
3,COc1cccc(C(=O)Nc2ccc(-c3cc(C(F)(F)F)nn3-c3ccccc3)cc2)c1,inactive
4,COc1cc(OC)c(C(=O)OCC(=O)N2CC(=O)Nc3ccccc32)cc1OC,inactive
5,Fc1ccc(/C=N/Nc2nc(-c3cccnc3)nc3ccccc23)cc1,2.13 µM (active)
6,CC(C)(C)c1ccc(C(=O)NCC(c2ccco2)S(=O)(=O)c2ccc(F)cc2)cc1 (stereo not drawn),inactive
7,CCOC(=O)c1sc(NC(=O)CSc2ncccn2)c(C#N)c1C,inactive
8,COc1ccc(NS(=O)(=O)c2cc3c(cc2C)N(C(C)=O)CCO3)cc1,inactive
9,CCN(CC)CCCNC(=O)COc1ccc2oc3c(c2c1)CCCC3,inactive
10,CC(=O)N1CCCc2cc(S(=O)(=O)N3CCC(C(=O)NCc4ccc(F)cc4)CC3)ccc21,inactive
11,O=C(CSc1oc(-c2ccccc2)nc1S(=O)(=O)c1ccc(Br)cc1)NC1CCCCC1,inactive
12,CSCCC(NC(=O)c1ccco1)C(=O)NCCc1ccc(F)cc1 (stereo not drawn),inactive
13,CC(=O)c1cccc(NC(=O)Nc2ccc(C)cc2)c1,4.78 µM (active)
14,Cc1ccc(Cl)cc1NC(=O)c1ccccn1,16.9 µM (active)
15,COc1ccc(C(=O)N2CCC(c3nc4ccccc4o3)CC2)cc1,inactive
16,Cc1cccc(Cn2c(=O)n(CCC(=O)NCCc3ccc(Cl)cc3)c(=O)c3sccc32)c1,inactive
17,CC(=O)c1ccc(NC(=O)c2cc(-c3cccs3)on2)cc1,inactive
18,CCOc1ccc(-c2cc(C)n3nc(C(=O)Nc4ccc(C)c(C)c4)cc3n2)cc1,inactive
19,COc1cc(OC)cc(C(=O)NCC(=O)OCc2csc(-c3ccccc3)n2)c1,inactive
20,COc1ccc(N2CCN(c3nc(-c4ccccc4F)nc4ccccc34)CC2)cc1,inactive
21,CCc1ccc(NC(=O)c2cc(S(=O)(=O)N3CCCC(C)C3)cn2C)cc1 (stereo not drawn),inactive
22,COc1ccc(NC(=O)N2CCC(Cc3ccccc3)CC2)cc1,15.1 µM (active)
